Measured values as given in PubChem BioAssay AID1794844 (National Center for Advancing Translational Sciences (NCATS), 2023).
Hit rate of the full screen: of about 2,800 compounds, fewer than 10 were called active. Another 7% or so got no clear call; they are omitted. Calls come from the whole dose curve; as a rule, active = well fitted inhibition curve with a large enough effect; inconclusive = small, poorly fitted or top-dose-only effect; inactive = no such curve, though single readings can be large or run the other way. Only a sample is shown.

What follows are compounds tested against Metallo-beta-lactamase type 2 (Klebsiella pneumoniae) (UniProt C7C422) (assay: qHTS to identify inhibitors of the New Delhi Metallo-beta-lactamase (NDM): Nitrocefin screen against the machine-based learning selections.). Conditions: NDM-1 enzyme, nitrocefin hydrolysis, absorbance 485 nm; series mostly up to 38.4 µM; activity, negative = inhibition: at the top concentration.
Metallo-beta-lactamase type 2 (Klebsiella pneumoniae), sequence (C7C422 whole entry, looked up): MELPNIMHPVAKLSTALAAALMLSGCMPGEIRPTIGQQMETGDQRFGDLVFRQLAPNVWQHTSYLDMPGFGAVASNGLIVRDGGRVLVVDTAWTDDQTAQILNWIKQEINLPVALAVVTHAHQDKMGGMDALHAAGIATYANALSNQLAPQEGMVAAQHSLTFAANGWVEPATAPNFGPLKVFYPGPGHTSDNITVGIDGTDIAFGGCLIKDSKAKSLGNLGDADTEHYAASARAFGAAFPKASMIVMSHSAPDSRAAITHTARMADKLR
Excerpt: Assay Submitter (PI): James Inglese Ph.D., Patricia Dranchak Ph.D., Mahesh Aitha Ph.D. Assay Development and Screening Technology Laboratory (ADST) National Center for Advancing Translational Sciences (NCATS), Rockville, MD National Institute of Health (NIH), Bethesda, Maryland The metallo-beta-lactamases (MBL) are a main antibiotic resistance mechanism evolved by bacteria. There is an urgent clinical need for MBL inhibitors to mitigate this growing threat. To support a machine-based learning study, qHTS has been used to experimentally test inhibitors identified by prediction tools.
PROTOCOL TABLE (as described by Inglese et al., 2007) SEQUENCE No. (e.g., 1, 2, 3, etc.); […] (e.g., enzyme, Incubation, Reagent, etc.); VALUE; DESCRIPTION Primary Screen 1; NDM-1; 4 uL of 3 nM enzyme [2 nM final] in 50 mM HEPES (pH 7.0), 1 uM […], 0.01% Tween20; Use BioRaptr to dispense into two sets of Aurora black, clear bottom high base 1536-well plates 2; Compounds; 23 nL; Use Pin Tool (Wako) to transfer DMSO control and library compounds in DMSO 3; Incubate; >30 min 4a; Reagent; 2 uL of 50 uM nitrocefin [16.7 uM final] to one set of assay plates 4b; Reagent; 2 uL of 150 uM meropenem [50 uM final] to second set of assay plates 5a; Incubate; 15 min 5b; Incubate; 30 min 6a; Detector; Absorbance at 485 nm (bandwidth = 5 nm, 25 flashes/well) on Tecan Infinity 6b; Detector; Absorbance at 300 nm (bandwidth = 5 nm, 25 flashes/well) on Tecan Infinity NOTES (numbers refer to sequence above) 1; Column 1 of each plate received assay buffer without enzyme and columns 2-48 received enzyme for a final assay concentration of 2 nM. 2; Control plate contained DMSO in columns 1, 2, 3, and 4. 3; Compound interaction with enzyme. 4; Nitrocefin and meropenem substrates were prepared in the same assay buffer as step 1 for a final assay concentration of 16.7 uM and 50 uM, respectively, and added to all wells across respective sets of assay plates. 5; Default reader settings were applied for absorbance read at 485 nm (nitrocefin) or 300 nm (meropenem), bandwidth = 5 nm, 25 flashes/well. References: Inglese J, Shamu CE, Guy RK. 2007. Reporting data from high-throughput screening of small-molecule libraries. Nat Chem Biol. doi:10.1038/nchembio0807-438 Yasgar A, Shinn P, Jadhav A, Auld D, Michael S, Zheng W, Austin CP, Inglese J, Simeonov A. 2008. Compound Management for Quantitative High-Throughput Screening. J Lab Autom 13:79 - 89. doi:10.1016/j.jala.2007.12.004
Potency is the fitted concentration of half-maximal effect.
Throughout, for activity, negative = inhibition: % of control where 0% means no effect.

activity, negative = inhibition, inactive:
O=c1c2nc(NCc3cccs3)ccc2ncn1Cc1ccccc1 0.467% [at 57.5 µM]
N#Cc1cccc(CN2CCOC[C@H]2c2ncc(-c3ccc(C(F)(F)F)cc3)[nH]2)c1 3.87% [at 57.5 µM]
Cc1noc2c(-c3cccc(O)c3)cc(-c3cccs3)nc12 1.99% [at 57.5 µM]
Fc1ccc2nc([C@H]3CCN(C4CCC4)C3)[nH]c2c1 14% [at 76.7 µM]
CC(C)NC(=O)N1CCN(C(=O)N2CCOCC2)[C@@H](C(=O)N[C@H](Cc2c[nH]c3ccccc23)C(N)=O)C1 -10.8%
COCCO[C@H]1C(=O)N(C2CCN(C(=O)c3cnccn3)CC2)[C@H]1c1ccncc1 5.4%
O=c1[nH]nc(CNCC2(O)CCCNC2)c2ccccc12 (centres undefined) -13.4%
COc1ncccc1C(=O)N1CCc2c(nc(-c3cccnc3)[nH]c2=O)C1 3.94%
O=C(Cc1ccccc1)Nc1ccnn1C1CCN(Cc2ccc3cccc(F)c3n2)CC1 -1.06%
CN1C(=O)C(c2ccccc2)CC12CCN(C(=O)c1cccc(F)c1)CC2 (centres undefined) 5.03%
CCNC(=O)[C@@H]1C[C@H](NC(=O)c2ccccc2)CN1Cc1scnc1C -0.216%
OC(c1ccccc1)c1nc(Nc2ccc(C(F)(F)F)cc2)n[nH]1 (centres undefined) 7.39% [at 57.5 µM]
COC(=O)[C@H]1CN(C(=O)c2cccnc2)CCN1C(=O)C1CCCCC1 2.03% [at 57.5 µM]
CCCN(CC1CCOC1)C(=O)Nc1cccc(F)c1C (centres undefined) 1.38%
Cc1ccc(C(=O)NC2CCN(c3ccc(F)cc3)C2=O)s1 (centres undefined) -2.33%
O=C(NCc1cc2n(n1)CCN(C1CCCCC1)C2)c1cnn2ccccc12 -7.31%
Cc1cc(Cn2cc3c4c(cccc42)[C@H](CC(C)C)N[C@H](C(=O)N2CCN(C)CC2)C3)no1 -2.8%
COc1ccc(OC)c(CNC(=O)Cc2cccn2-c2ccc(C)cc2)c1 -4.62%
CC(C)(C)CC(=O)N1CC[C@H]2CC(=O)N(Cc3cccnc3)CC[C@H]2C1 2.57% [at 57.5 µM]
Cc1noc(C)c1S(=O)(=O)N1CCCN(Cc2ccncc2)C(c2ccccc2)CC(=O)NCC1 (centres undefined) 7.54%
COc1ccc(-c2nnc3n2CCN(C(=O)C(C)(C)C)C3)cc1 6.95% [at 57.5 µM]
Cc1nn2cc(CCNCC3(O)CNCCOC3)nc2s1 (centres undefined) 2.59%
CNC(=O)C1(N2CCC[C@H]2C(=O)N2CCCC2)COC1 11.1% [at 76.7 µM]
Cc1ccc(NC(=O)N[C@@H]2C=C(C(=O)N[C@H](CC(C)C)C(N)=O)C[C@@H](O)[C@@H]2O)cc1 2.2% [at 57.5 µM]
Cc1ccc(-n2nc(C)c([C@@H]3C=C[C@@H](NCc4cccc(C#N)c4)C3)c2C)cc1Cl 2.91% [at 57.5 µM]
CN1CCOc2c(C(=O)NCc3cccnc3)cc(-c3ccccc3O)cc21 0.182% [at 57.5 µM]
COCCNC(=O)C[C@@H]1O[C@H](CNC(=O)c2cccc(F)c2)[C@@H](O)[C@H]1O -2.43% [at 57.5 µM]
CC(=O)N1CCN(c2cc(-c3noc([C@@H]4CCCN4Cc4ccccc4C)n3)ccn2)CC1 -0.621%
O=C(O)[C@]12CCCN[C@@H]1CCN(Cc1ccc(-c3ccccn3)cc1)C2 -17.4%
CN1CCOc2c(C(=O)NCCC(N)=O)cc(-c3ccccc3O)cc21 -0.0482% [at 57.5 µM]
CC(C)Cc1cc(C(=O)N2C[C@H](C3CC3)[C@@H](N)C2)n(C)n1 -2.3%
COc1ccccc1C(O)c1nc(Nc2ccc(Cl)cc2)n[nH]1 (centres undefined) 3.08% [at 57.5 µM]
COC[C@H]1CCCN1C(=O)[C@@H](C)C1CC[C@@]2(C)CC[C@H](NC(=O)CC(C)(C)C)[C@@H](C)[C@@H]2[C@H]1O (some centres undefined) -2.54%
COCCNS(=O)(=O)c1cc(C(=O)O)cc(-c2ccc(OC)c(F)c2)c1 -0.8%
O=C(c1ccc(Cn2cnnn2)cc1)N1CCC2(CC1)[C@H](O)C[C@@H]2OCCO -2.43%
CC[C@H]1CN(C(=O)NC(C)C)CC[C@H]1CC(=O)N(C)CCC#N -12.7% [at 57.5 µM]
O=C(C1CC1)N1CCC2(CC1)CCN(CCc1ccccc1)c1ccccc1O2 49.1%
O=C(Cc1c[nH]c2ncc(-c3ccc(Cl)cc3)cc12)NCc1cccnc1 5.86% [at 57.5 µM]
COc1ccccc1C(O)c1nc(Nc2ccc(C(C)C)cc2)n[nH]1 (centres undefined) 7.45% [at 57.5 µM]
CC[C@H]1CN(C(C)=O)CC[C@H]1CC(=O)NC(C)C -1.15% [at 76.7 µM]
CCN(CC)Cc1nc(C2(O)CCN(C)CC2)cs1 -1.47% [at 76.7 µM]
Cc1cccc(CN2CCCC3(CCN(Cc4cccc(O)c4)C3)C2)c1 (centres undefined) 4.09%
COc1ccc(OC)c(CNC(=O)CC2CCOCC2)c1 -2.81%
CS(=O)(=O)N1CC(C(=O)Nc2ccc(N3CCOCC3)cc2)C2(CCCCC2)C1 (centres undefined) -0.109%
COc1cccc(N2C(=O)N[C@@H]3CCN(S(=O)(=O)c4ccccc4)[C@@H]3C2=O)c1 0.447% [at 57.5 µM]
Cc1ccc2c(n1)N(C)[C@H](CO)CCN(Cc1cccnc1)C2 4.8% [at 57.5 µM]
CSc1ncccc1C(=O)NC1CCCN(CCCc2ccccc2)C1 (centres undefined) 9.24%

Potency, active:
Cc1ccc2nc(C)cc(C(=O)N3CCC(c4cc(CC(=O)O)[nH]n4)CC3)c2c1 9.45 µM
Cc1nc2c(C(=O)N3CCC(c4cc(CC(=O)O)[nH]n4)CC3)cccc2[nH]1 8.42 µM
